# Among all 310,000 compounds or so, about 14,000 (4.5%) showed an effect of 50% or more. Effects have a minus sign here. For the sample, strong results were picked, then their nearest neighbours and some compounds at random.
# Biological target: human ether-à-go-go-related gene (hERG) potassium channel (human, UniProt Q12809)
# Assay: primary screen, population patch clamp on CHO cells stably expressing hERG; higher = less effect of the substance
# 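Also: peak tail current of the secondary pulse compared with the same well before compound.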
# human ether-à-go-go-related gene (hERG) potassium channel, sequence (Q12809 whole entry, looked up): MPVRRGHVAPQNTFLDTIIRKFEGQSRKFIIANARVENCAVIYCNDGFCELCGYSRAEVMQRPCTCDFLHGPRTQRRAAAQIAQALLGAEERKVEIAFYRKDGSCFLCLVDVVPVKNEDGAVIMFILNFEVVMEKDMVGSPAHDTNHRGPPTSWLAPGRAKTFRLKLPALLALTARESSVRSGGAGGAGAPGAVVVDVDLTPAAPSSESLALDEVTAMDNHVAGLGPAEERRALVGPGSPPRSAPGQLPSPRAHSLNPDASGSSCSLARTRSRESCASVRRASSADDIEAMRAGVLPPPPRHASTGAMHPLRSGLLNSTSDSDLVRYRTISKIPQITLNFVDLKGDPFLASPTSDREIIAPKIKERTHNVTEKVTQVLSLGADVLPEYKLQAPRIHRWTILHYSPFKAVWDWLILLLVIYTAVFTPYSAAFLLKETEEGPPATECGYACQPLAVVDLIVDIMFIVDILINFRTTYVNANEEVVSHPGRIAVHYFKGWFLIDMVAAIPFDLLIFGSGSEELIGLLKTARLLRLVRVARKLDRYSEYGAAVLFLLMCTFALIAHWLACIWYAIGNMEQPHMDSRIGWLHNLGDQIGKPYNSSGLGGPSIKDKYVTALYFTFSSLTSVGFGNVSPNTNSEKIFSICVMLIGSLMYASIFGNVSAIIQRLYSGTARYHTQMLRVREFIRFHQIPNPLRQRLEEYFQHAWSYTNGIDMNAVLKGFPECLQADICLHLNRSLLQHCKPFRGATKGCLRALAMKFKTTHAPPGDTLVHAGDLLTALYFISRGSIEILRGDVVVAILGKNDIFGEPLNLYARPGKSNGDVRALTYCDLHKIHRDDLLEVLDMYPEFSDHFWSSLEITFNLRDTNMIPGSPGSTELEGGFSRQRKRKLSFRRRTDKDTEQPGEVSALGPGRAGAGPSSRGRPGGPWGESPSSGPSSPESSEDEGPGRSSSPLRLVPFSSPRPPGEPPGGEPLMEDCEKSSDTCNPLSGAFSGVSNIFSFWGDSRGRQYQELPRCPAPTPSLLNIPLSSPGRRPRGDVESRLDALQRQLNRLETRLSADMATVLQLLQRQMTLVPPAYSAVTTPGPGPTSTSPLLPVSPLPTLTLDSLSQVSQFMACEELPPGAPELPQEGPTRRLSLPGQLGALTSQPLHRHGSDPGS
row,Structure (SMILES),"hERG current change (%, negative = inhibition) at 10uM [%]"
1,COc1ccc(N2CCN(c3nc(-c4cccs4)nc4ccccc34)CC2)cc1,14.4
2,O=C(NCCCc1ccccc1)c1ccc(CS(=O)Cc2ccccc2Cl)o1 (stereo not drawn),-76.2
3,CCOc1ccc(NC(=O)CN(C)C(=O)c2cccnc2Sc2ccc(C)c(C)c2)cc1OCC,0.0885
4,Cc1ccccc1N1CCN(Cc2c[nH]c3ccccc23)CC1,-62.1
5,COCC(C)n1c(C)cc(C(=O)CSc2cc(C)c3ccccc3n2)c1C (stereo not drawn),4.64
6,Cc1ccc(CNC(=O)c2ccc3c(=O)n(CCCN4CCCC4=O)c(=S)[nH]c3c2)cc1,6.41
7,Cc1ccc2[nH]c3c(c2c1)CN(C(=O)CN1CCCCC1)CC3,-31.8
8,COc1ccc(C(=O)c2oc3ccc(OC)cc3c2NC(C)=O)cc1,27.6
9,CC(C)CCNC(=O)CCn1nc(-c2ccc(Cl)cc2)ccc1=O,-54.6
10,Cn1c(N)c(C(=O)COC(=O)CCOc2ccc(C(C)(C)C)cc2)c(=O)n(C)c1=O,-60.6
11,Cc1nn2c(NCCCn3ccnc3)cc(C(C)C)nc2c1-c1ccccc1,-23.5
12,Cc1ccc(C)c(NS(=O)(=O)c2cc(C(=O)NCC3CCCO3)ccc2C)c1 (stereo not drawn),-47.7
13,COC(=O)C1=C(c2ccc(F)cc2OCc2ccccc2)C[C@@H]2CC[C@H]1N2C(=O)NCCCc1ccccc1,4.96
14,O=C1c2ccccc2C(=O)C12OC2c1ccc(Cl)cc1 (stereo not drawn),6.63
15,CC(OC(=O)c1ccc(-n2cnnn2)cc1)C(=O)Nc1ccccc1F (stereo not drawn),-23.2
16,COc1cccc(NC(=O)Cn2c(=O)n(C)c(=O)c3sc4c(c32)COC(C)(C)C4)c1,6.82
17,N#CCCN(Cc1ccccc1)S(=O)(=O)c1cccs1,-16.5
18,CSc1ccc(/C=N/NC(=O)c2sccc2C)cc1,15.4
19,O=C(c1cc(=O)c2cc(Cl)ccc2o1)N1CCN(Cc2ccccc2)CC1,-70.8
20,COc1ccc(Cc2noc(CN(C)CC3(N4CCOCC4)CCCCC3)n2)cc1OC,-15.5
21,CCN(CC)Cc1cc(C(=O)O)c(C)o1,19.4

row,Structure (SMILES),"hERG current change (%, negative = inhibition) at 10uM [%]"
1,CCCc1nn(C(=O)c2ccccc2)c2c1C(=O)CC(C)(C)C2,11.5
2,O=C(Nc1ccccc1)OCc1cn(-c2ccc(Cl)cc2)nn1,22.3
3,CCOC(=O)C1(Cc2ccc(OC)cc2)CCN(C(=O)CCc2cnccn2)CC1,-7.37
4,O=C(Nc1cccc(Cl)c1)N1CCC(CO)(CCOc2ccccc2)CC1,-58.6
5,CN(C)CCOc1ccccc1-c1ccccc1.O=C(O)C(=O)O,-4.52
6,O=C(NCCc1ccccc1)C1CCC(=O)N(Cc2ccc(Cl)cc2)C1 (stereo not drawn),-20.5
7,COc1cc(SC)ccc1C(=O)N1CCN(c2ccccc2)CC1,-17.2
8,Cc1ccc2c(c1)c1c(n2CC(O)CNC(CO)(CO)CO)CCCC1 (stereo not drawn),0.531
9,NNC(=O)CSc1nnc(-c2ccccc2)n1-c1ccccc1,8.61
10,CCOc1ccc(C(=O)C(C)OC(=O)CN2C(=O)NC(C)(C)C2=O)cc1 (stereo not drawn),-7.23
11,O=C(CSc1nnc(-c2cccs2)n1-c1ccccc1)NCC1CCCO1 (stereo not drawn),-74.1
12,CC(C)Cn1c(CN2CCN(C)C(CCO)C2)nc2ccccc21 (stereo not drawn),4.02
13,Cc1ccc(-c2nnc(SCC#CCOC(=O)c3ccco3)o2)cc1,-6.36
14,CCCCn1nc(C(=O)NCC(=O)Nc2c(C)cccc2C)c2ccccc2c1=O,-68.9
15,CC(C)Cn1c(N)c(C(=O)COC(=O)CC23CC4CC(CC(C4)C2)C3)c(=O)n(C)c1=O,-16.2
16,COc1ccc(C(=O)NCC(=O)NCC2(N(C)C)CCCCC2)cc1OC,3.45
17,COc1ccc(Nc2cc3n(c(=O)n2)CCc2cc(OC)c(OC)cc2-3)cc1,4.8
18,O=C(Cc1cccs1)N1CCC(c2nc3c(nnn3Cc3ccc(F)cc3)c(=O)[nH]2)CC1,-38.9
19,Cc1csc(=O)n1CC(=O)OCC(=O)Nc1cc(Cl)ccc1[N+](=O)[O-],-17.8
20,Br.CC(C)(C)C(=O)CN1C2=NCCN2c2ccccc21,-32.1
21,Cc1nc2sccn2c(=O)c1CCN1CCC(=C(c2ccc(F)cc2)c2ccc(F)cc2)CC1,-78.6

# Reference: paper PMC4336329 (PLoS ONE, 2015)
